Reference: PubChem BioAssay AID431 (Sanford-Burnham Center for Chemical Genomics, 2006)
Out of some 63,000 compounds screened, about 1,100 (1.7%) were called active. Only a selection was taken, and actives are over-represented in it overall. Measured potencies and affinities stand elsewhere. A number with no mark means an inactive call.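 Rule for the calls: active = compounds whose percent cytotoxicity in the single-dose primary screen, scaled between solvent and toxic-drug controls, exceeds 50; inactive = the rest.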

Assay: cytotoxicity in KRAS-transformed pancreatic duct cells, primary screen, cell-based, fluorescence, HTS (AID 431);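 note: 0% = DMSO solvent wells and 100% = doxorubicin-treated wells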
Details: HPDE-C7K KRASV12 cells, Alamar Blue viability, 48 h; at 10 µM; stronger effect = higher value

Row | SMILES | cytotoxicity
1 | O=C(Nc1sc2c(c1C(=O)O)CCCC2)c1cccs1 | 13.8%
2 | COc1cc(C2C(C#N)=C(N)Oc3cc(C)oc(=O)c32)cc2c1OCO2 (stereo not given) | -4.3%
3 | CCOC(=O)N1CCN(C(=O)CCc2nc3sc4c(c3c(=O)[nH]2)CCCC4)CC1 | 4.1%
4 | CCOC(=O)CSC(CC)C(=O)Nc1nnc(C(C)C)s1 (stereo not given) | 1.3%
5 | Cn1c(SCC2CCCO2)nnc1-c1ccncc1 (stereo not given) | -3.1%
6 | COc1ccc(C2C(C(C)=O)=C(C)Nc3ncnn32)cc1OC (stereo not given) | -18.7%
7 | Cc1ccc(CCNc2ccccc2)c[n+]1[O-] | -10.6%
8 | CCOC(=O)c1ccc(NC(=O)NC(C)C2CCCO2)cc1 (stereo not given) | -0.2%
9 | CCOC(=O)c1[nH]c(C)c(C(=O)Nc2ccc(F)cc2)c1C | -5.4%
10 | Cc1ccc2oc(-c3cccc(NC(=O)C4CCCO4)c3)nc2c1 (stereo not given) | 3.3%
11 | C#CCOC(=O)CCC(=O)Nc1cc(OC)nc(OC)n1 | -8%
12 | O=C(Nc1ccccc1Cl)c1cnccn1 | -6.1%
13 | CCN(CC)C(=O)Oc1ccc2c(=O)c(-c3ccc(OC)cc3)coc2c1 | -3.7%
14 | CCOC(=O)C1CCN(Cc2nc3ccccc3c(=O)n2-c2ccc(OCC)cc2)CC1 | 7.8%
15 | COc1cc(C(=O)Oc2c(CN3CCOCC3)cc(Cl)c3cccnc23)cc(OC)c1OC | 18.4%
16 | Oc1ccc(CNc2ccccc2)c2cccnc12 | 44.4%
17 | O=S(=O)(c1ccc(-c2cn3ccccc3n2)cc1)N1CCOCC1 | -9.8%
18 | Cc1ncoc1C(=O)Nc1ccc(Oc2ccccc2)cc1 | -7.3%
19 | CC(=O)Nc1ccc(S(=O)(=O)N(C)c2ccc(O)cc2)cc1 | -12.1%
20 | N#CCCN1CCN(S(=O)(=O)c2ccc(S(=O)(=O)N3CCCCCC3)cc2)CC1 | 0.7%
21 | O=C(NCc1ccccc1)c1cccc(NC(=O)c2ccco2)c1 | 35.4%
22 | c1ccc(-n2ncc3c(NCc4ccco4)ncnc32)cc1 | 7.1%
23 | CC(C)(C)c1cc(CN2CCN(CCO)CC2)cc(C(C)(C)C)c1O | -4.4%
24 | CCOC(=O)C1CCN(c2c(N(C)Cc3ccco3)c(=O)c2=O)CC1 | 11%
25 | O=C(Oc1c(Cl)cc(Cl)c2cccnc12)N1CCOCC1 | -2.4%

Row | SMILES | cytotoxicity
26 | Cc1cccc(-n2c(SCC(=O)Nc3ccc4c(c3)OCO4)nnc2-c2ccoc2C)c1 | 53.6% (active)
27 | CCOc1ccccc1CN(Cc1ccco1)S(=O)(=O)c1ccc(-n2cnnn2)c(OC)c1 | 53.2% (active)
28 | O=C(Oc1ccc2c(c1)OCO2)c1cc2c(s1)CCC2 | 66.1% (active)
29 | O=C(CN1CCN(C(=O)c2ccccc2F)CC1)Nc1ccc(Br)cc1 | -5.9%
30 | COc1ccccc1-c1cc(C(=O)Nc2cccnc2)no1 | 71.3% (active)
31 | O=C(O)Cn1cccc1C(=O)c1ccccc1 | -0.1%
32 | O=S(=O)(c1ccc(N2CCOCC2)cc1)N1CCOCC1 | -6.3%
33 | C=COC(=O)CSc1nc(-c2cccs2)ccc1C#N | 40.6%
34 | CCOC(=O)C1CCCN(C(=O)c2ccc3c(c2)NC(=O)C(N2CCOCC2)S3)C1 (stereo not given) | -2.6%
35 | CCCCCCOC(=O)C(C#N)c1nc2ccccc2nc1N1CCN(CC)CC1 (stereo not given) | 5.9%
36 | CCc1nc(OCCN(CC)CC)c2oc3ccccc3c2n1 | 15.9%
37 | CCCCNC(=O)c1c(N)n(/N=C/c2ccccn2)c2nc3ccccc3nc12 | 38.1%
38 | COCCn1c(SCC(=O)Nc2ncc(C)s2)nc2sc3c(c2c1=O)CCC3 | 14.3%
39 | CSc1nc2ccc(S(=O)(=O)NC3CCCCC3)cc2s1 | 6.2%
40 | CC(C)Cc1nc(N2CCN(C(=O)C(C)C)CC2)c(C#N)c2c1CCC2 | -14.5%
41 | c1ccc(-c2ccc(-c3nc(-c4ccccn4)no3)cc2)cc1 | -2.8%
42 | COC(=O)c1ccccc1NC(=O)CN1CCC(n2nnc3cc(C)ccc32)CC1 | 7.1%
43 | Cc1cc(OCc2nn[nH]n2)c2c(C)c(Cc3ccccc3)c(=O)oc2c1 | 13.7%
44 | CCc1nnc(NC(=O)c2ccc(S(=O)(=O)N3CCCCC3C)cc2)s1 (stereo not given) | -7.7%
45 | O=S(=O)(Nc1ccc2c(c1)nc1n2CCN(Cc2ccccc2)C1)c1ccccc1 | 0.8%
46 | Cc1nnc(SCCn2c(N3CCCC(C)C3)nc3c2c(=O)n(C)c(=O)n3C)s1 (stereo not given) | 6.4%
47 | CCOc1ccc(-c2[nH]ncc2Oc2ccccc2OCC)c(O)c1 | 55.7% (active)
48 | CC(=O)N1CCc2cc(S(=O)(=O)NC(CC(C)C)C(=O)Nc3ccc4c(c3)OCCO4)ccc21 (stereo not given) | 7.7%
49 | Cc1cc(NC(=O)c2cc(-c3ccncc3)nc3c(C)cccc23)no1 | 68.1% (active)
50 | Cc1ccc(Nc2nc(N)nc(CN3CCN(c4ccccc4)CC3)n2)cc1Cl | 54.7% (active)

Row | SMILES | cytotoxicity
51 | CCc1oc(C(=O)O)cc1CN(CC)CC | -3.6%
52 | S=C(N=Nc1ccccc1)NNc1ccccc1 | 50.5% (active)
53 | CCOC(=O)COC(=O)c1ccc(O)cc1 | 1.8%
54 | CCSc1nc2c(c(=O)[nH]c(=O)n2C)n1CC(O)COc1ccccc1C (stereo not given) | -11.9%
55 | Cc1cccc(N(CC(=O)NCc2ccccc2)C(=O)Cn2nnc(-c3ccc(C)o3)n2)c1 | -14.9%
56 | COc1cc2c(C#N)c(N3CCCCC3)nc(N)c2c(N)n1 | 56.9% (active)
57 | O=C(Nc1nnc(-c2ccccc2Cl)o1)c1cccnc1 | 28.8%
58 | COc1cc2c(=O)n(Cc3ccccc3)c(=O)n(CC(=O)NCc3ccco3)c2cc1OC | 5.4%
59 | COC(=O)c1sccc1NC(=O)c1ccc(Cl)s1 | 1.5%
60 | c1ccc(-c2nc(-n3ccnc3)nc(-n3ccnc3)n2)cc1 | 19.8%
61 | O=C(Nc1ccc(Nc2ccccc2)cc1)c1ccco1 | 66.8% (active)
62 | Oc1ccc(CNc2ccccc2F)c2cccnc12 | 5.5%
63 | CCOC(=O)N1CCN(C(=O)COc2ccc(S(=O)(=O)NC3CCCCC3)cc2C)CC1 | -6.6%
64 | O=C(NCC1(N2CCOCC2)CCCCC1)c1ccc(Cl)c(S(=O)(=O)NCc2ccco2)c1 | -5.8%
65 | CCS(=O)(=O)c1nnnn1-c1ccccc1S(C)(=O)=O | 36.8%
66 | COc1ccc(C(=O)CSc2nnc(-c3ccco3)n2C)cc1 | 5.8%
67 | O=C1CC(c2cccs2)c2cc3c(cc2N1)OCCO3 (stereo not given) | 2.9%
68 | Cc1cc(NCCCN)nc(-c2ccccc2O)n1 | 22.2%
69 | Oc1cccc(Nc2ncnc3ccccc23)c1 | 4.2%
70 | COc1ccccc1N1CCN(CC(=O)Nc2c(C)n[nH]c2C)CC1 | 0.8%
71 | O=S(=O)(c1ccc2nc(Cc3ccccc3)[nH]c2c1)N1CCOCC1 | 2.7%
72 | O=S(=O)(NC1CCCC1)c1ccccc1Cl | -5.7%
73 | N=c1c2c(-c3ccccc3)c(-c3ccccc3)n(Cc3ccco3)c2ncn1CCN1CCOCC1 | 32.6%
74 | CS(=O)(=O)N1CCc2cc(C(=O)O)ccc21 | 8.3%
75 | Cc1ccc(CNc2ccc3c(c2)OCO3)cc1 | 28.9%

Row | SMILES | cytotoxicity
76 | CCOc1cc2nc(-c3ccc(OC)c(OC)c3)nc(N3CCOCC3)c2cc1OC | 74.8% (active)
77 | CCOC(=O)C1C(C)N=C2SCC(=O)N2C1c1cccc(Br)c1 (stereo not given) | -13%
78 | COc1ccccc1N1CCN(CC(O)COc2cccc3ccccc23)CC1 (stereo not given) | 51.3% (active)
79 | COC(=O)c1[nH]c(C)c(/C(O)=C2\C(=O)C(=O)N(CCN(C)C)C2c2cc(OC)ccc2OC)c1C (stereo not given) | -7.9%
80 | CNCCCC12CCC(c3ccccc31)c1ccccc12 | 73.1% (active)
81 | CCOC(=O)N1CCN(C(=O)c2ccc3c(c2)sc2nc(-c4ccccc4)cn23)CC1 | 6.1%
82 | Cc1nnc(NC(=O)Nc2cccc(Cl)c2)s1 | 12.5%
83 | O=S(=O)(NCCSc1nnc(-c2ccco2)n1-c1ccccc1)c1ccccc1 | -7.3%
84 | CSCc1nnc(NC(=O)c2ccc(S(=O)(=O)N(CC(C)C)CC(C)C)cc2)o1 | 57.2% (active)
85 | CCOC(=O)CSC1=C(C#N)C(c2ccc(C)s2)CC(=O)N1 (stereo not given) | 49.2%
86 | COC(=O)c1ccc(C)c(NS(=O)(=O)c2ccc3c(c2)OCCO3)c1 | 59.3% (active)
87 | Cc1nnc(SCC(=O)n2c3c(c4ccccc42)CCCC3)s1 | 6.2%
88 | CCCCOC(=O)CSc1nc(N)c(C#N)c(-c2ccc(OC)cc2)c1C#N | -26.1%
89 | COc1ccc(C(=O)CSC2=C(C#N)C3(CCCCC3)C(C#N)=C(N)N2)cc1 | 30.1%
90 | CCCCSc1nnc(C)c(=O)[nH]1 | -3.8%
91 | Cc1nc2ccc3nc(NC(=O)c4ccc5c(c4)OCCO5)sc3c2s1 | -0.1%
92 | CCOC(=O)c1sc2nc(NC(=O)C3CC3)sc2c1C | 4.4%
93 | COc1cccc(-c2nc(N3CCCCC3)c3ccccc3n2)c1O | -18.8%
94 | Cc1ccc(S(=O)(=O)C(C#N)c2nc3ccccc3nc2N2CCC(C)CC2)cc1 (stereo not given) | 30.1%
95 | Cc1ccc2nsnc2c1S(=O)(=O)N1CCN(C(=O)C2CCCO2)CC1 (stereo not given) | -15.6%
96 | Cc1cc(=O)[nH]c2ccccc12 | -5.7%
97 | NS(=O)(=O)c1ccc(S(=O)(=O)N(Cc2ccccc2F)CC2CCCO2)cc1 (stereo not given) | 4%
98 | CCOC(=O)N1CCN(c2ncnc3c2[nH]c2ccc(OC)cc23)CC1 | 18.4%
99 | O=C(Nc1ccc2oc(=O)ccc2c1)c1cccnc1 | 7.9%
100 | C=CCn1c(C)cc(C(=O)CSc2nnc(Cc3ccccc3)o2)c1C | -7.3%
